The results in this text go back to PubChem BioAssay.

Active and inactive are the calls of the source. Unless noted, how the calls were made is not given here.

For experiment [1], the system named is Wnt5a (protein binding on small-molecule microarray). As to the kind of experiment: Wnt5a binders on small-molecule microarray, primary screen, biophysical, 635/667 nm fluorescence (AID 1142).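 Further: fluorescence read at 667 nm with signal to noise per printed feature.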 The conditions noted are these: 635 nm fluorescence, higher = more signal.
Experiment [2] is described as follows: cell viability in Huh7 cells, primary screen, cytotoxicity control for HCV replication inhibitor project, CellTiter-Glo luminescence, basal, 48 h (AID 1143).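 Further: Huh7 hepatoma cells carrying a hepatitis C replication reporter with no stimulus; test concentration not given here.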 To be noted: Huh7 HCV replicon, higher = more signal, called active from +8 up or from −8 down.
Experiment [3] is described as follows: P. aeruginosa biofilm formation inhibitors, primary screen, PAO1 strain, BacTiter-Glo luminescence, LB-PBS (AID 1144). To be noted: 12 h, higher = more signal.
Experiment [4] is described as follows: CREB reporter modulators without forskolin, primary screen, cell-based, PC12, CRE-LacZ reporter, unstimulated (AID 1145). To be noted: no forskolin, luminescence, 4.5 h, higher = more signal, called active from +8 up or from −8 down.
Experiment [5] in a line: CREB reporter modulators under forskolin, primary screen, cell-based, PC12, CRE-LacZ reporter, forskolin-stimulated (AID 1146).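 Further: PC12 cells with 6xCRE LacZ reporter stimulated by forskolin 10 µM; beta-galactosidase reporter signal reflecting CREB driven transcription.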 To be noted: luminescence, 4.5 h, higher = more signal, called active from +8 up or from −8 down.
Experiment [6] concerns the target Streptavidin (Streptomyces avidinii) (UniProt P22629). The experiment in a line: streptavidin binders on small-molecule microarray, primary screen, artefact control for SMM compound annotation, biophysical, 635/667 nm fluorescence (AID 1147).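 Further: signal reflects streptavidin binding to arrayed compounds as a control protein.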 To be noted: streptavidin binding, higher = more signal.
Experiment [7] is described as follows: small-molecule binders of probe aInhba, primary screen, biochemical, small-molecule microarray, 635/667 nm fluorescence (AID 1148).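 Further: score merges 667nm spot fluorescence with signal-to-noise for antibody binding to printed compounds.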 The conditions noted are these: higher = more signal.
Experiment [8] concerns the target Torsin-1A (Homo sapiens) (UniProt O14656). The experiment in a line: torsin A binders from cell lysate, primary screen, small-molecule microarray, wild-type, 635/667 nm (AID 1149). The conditions noted are these: COS7 hTOR1A-WT lysate, 635 nm fluorescence, higher = more signal.
For experiment [9] the target is unchanged. The experiment in a line: small-molecule binders of mutant TOR1A in lysate, primary screen, cell lysate, small-molecule microarray, COS7 lysate, 635/667 nm fluorescence (AID 1150).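 Further: score pools 667 nm emission and signal to noise measuring lysate protein binding.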 The conditions noted are these: COS7 hTOR1A mutant lysate, 635 nm fluorescence, higher = more signal.
Experiment [10] deals with Sonic hedgehog protein (Shh). As to the kind of experiment: small-molecule binders of Shh protein, primary screen, biochemical, small-molecule microarray, 635/667 nm fluorescence (AID 1151).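 Further: Shh protein binding to compounds spotted on small-molecule microarray slides; score combines spot fluorescence intensity with signal-to-noise across triplicate slides.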 The conditions noted are these: small-molecule microarray binding, 635 nm fluorescence; higher = more signal.
Experiment [11] is described as follows: E. coli DRC41 culture turbidity changes, primary screen, E. coli filamentation inducer project, strain DRC41, OD650, 48 h (AID 1152).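 Further: E. coli MC1000 strain DRC41 lacking acrAB efflux pump and sulA.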 To be noted: E. coli DRC41 (acrAB sulA), higher = more signal, called active from +8 up or from −8 down.
The nature of experiment [12]: small-molecule binders of probe aLefty1, primary screen, biochemical, small-molecule microarray, 635/667 nm fluorescence (AID 1153).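 Further: score merges spot fluorescence with signal-to-noise ratio from the scanned slide images.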 To be noted: higher = more signal.
Experiment [13] can be described thus: PSAC antagonists in infected red cells, primary screen, cell-based, P. falciparum Indochina, OD700, 1 h (AID 1154). The conditions noted are these: P. falciparum Indochina infected RBC osmotic lysis, higher = more signal, called active from +8 up or from −8 down.
Experiment [14] is described as follows: PSAC antagonists in infected red cells, primary screen, cell-based, P. falciparum Indochina, OD700, 2 h (AID 1155).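 Further: lysis reports solute entry through the parasite surface anion channel PSAC; channel blockers reduce lysis of infected cells.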 To be noted: P. falciparum Indochina infected erythrocytes, osmotic lysis OD700; higher = more signal, called active from +8 up or from −8 down.
Experiment [15] is described as follows: osmotic lysis modulators in infected erythrocytes, primary screen, PSAC antagonist project, cell-based, P. falciparum Indochina, OD700, 3 h (AID 1156). To be noted: higher = more signal, called active from +8 up or from −8 down.
Experiment [16] can be described thus: PSAC antagonists in infected red cells, primary screen, cell-based, P. falciparum Indochina, OD700, 18 h (AID 1157). To be noted: P. falciparum Indochina infected erythrocytes, osmotic lysis OD700, 18 h; higher = more signal, called active from +8 up or from −8 down.
Experiment [17] in a line: modulators of S6 phosphorylation in cells, primary screen, cell-based, A549, cytoblot, luminescence, serum-stimulated (AID 1158).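 Further: serum-stimulated A549 lung adenocarcinoma cells; signal is phosphorylated S6 detected by cytoblot immunostaining with HRP secondary.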 To be noted: A549 phospho-S6 cytoblot, 5 h, higher = more signal.
The target in experiment [18] is NADPH oxidase 2 (Homo sapiens) (UniProt P04839). As to the kind of experiment: NOX2-dependent H2O2 signal modulators, primary screen, NOX inhibitor project, cell-based, HEK293-NOX2, PMA-stimulated, Amplex Red fluorescence (AID 1159). Further: test concentration not given here. The conditions noted are these: 45 min, higher = more signal, called active from +8 up or from −8 down.
Experiment [19] addresses NADPH oxidase 4 (Homo sapiens) (UniProt Q9NPH5). The experiment in a line: NOX4-dependent H2O2 signal modulators, primary screen, NOX inhibitor project, cell-based, HEK293-NOX4, tetracycline-induced, Amplex Red fluorescence (AID 1160). The conditions noted are these: 45 min, higher = more signal, called active from +8 up or from −8 down.
Experiment [20] deals with NADPH oxidase 5 (Homo sapiens) (UniProt Q96PH1). As to the kind of experiment: NOX5-dependent H2O2 signal modulators, primary screen, NOX inhibitor project, cell-based, HEK293-NOX5, Amplex Red fluorescence (AID 1161). To be noted: HEK293-NOX5, ionomycin, 45 min, higher = more signal.
NADPH oxidase 5 (Homo sapiens), sequence (Q96PH1 whole entry, looked up): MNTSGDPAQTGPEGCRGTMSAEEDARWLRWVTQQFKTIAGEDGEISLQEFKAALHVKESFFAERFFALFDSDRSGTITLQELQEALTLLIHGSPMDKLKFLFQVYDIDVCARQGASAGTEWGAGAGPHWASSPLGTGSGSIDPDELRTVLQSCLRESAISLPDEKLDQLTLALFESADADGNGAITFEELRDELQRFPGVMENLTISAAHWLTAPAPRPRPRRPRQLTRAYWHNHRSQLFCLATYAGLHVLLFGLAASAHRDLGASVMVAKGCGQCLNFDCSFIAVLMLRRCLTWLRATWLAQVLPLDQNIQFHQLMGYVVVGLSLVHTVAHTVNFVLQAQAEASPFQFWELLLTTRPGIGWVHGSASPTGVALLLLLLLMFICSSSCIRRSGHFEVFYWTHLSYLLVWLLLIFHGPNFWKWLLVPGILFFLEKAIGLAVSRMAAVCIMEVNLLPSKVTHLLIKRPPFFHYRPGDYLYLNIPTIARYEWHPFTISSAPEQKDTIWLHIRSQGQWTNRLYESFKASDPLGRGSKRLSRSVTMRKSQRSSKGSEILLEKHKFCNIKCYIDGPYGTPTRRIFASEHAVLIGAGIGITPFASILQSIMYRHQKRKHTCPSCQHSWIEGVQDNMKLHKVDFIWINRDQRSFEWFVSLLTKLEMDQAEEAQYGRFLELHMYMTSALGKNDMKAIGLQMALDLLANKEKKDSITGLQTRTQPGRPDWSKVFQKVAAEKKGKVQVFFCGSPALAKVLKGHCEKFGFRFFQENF

Streptavidin (Streptomyces avidinii), sequence (P22629 whole entry, looked up): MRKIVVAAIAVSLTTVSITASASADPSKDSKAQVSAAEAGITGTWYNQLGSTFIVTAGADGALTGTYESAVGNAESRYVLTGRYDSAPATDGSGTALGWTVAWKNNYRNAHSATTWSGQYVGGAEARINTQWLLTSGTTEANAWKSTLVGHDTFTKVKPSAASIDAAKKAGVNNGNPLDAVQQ
NADPH oxidase 4 (Homo sapiens), sequence (Q9NPH5 whole entry, looked up): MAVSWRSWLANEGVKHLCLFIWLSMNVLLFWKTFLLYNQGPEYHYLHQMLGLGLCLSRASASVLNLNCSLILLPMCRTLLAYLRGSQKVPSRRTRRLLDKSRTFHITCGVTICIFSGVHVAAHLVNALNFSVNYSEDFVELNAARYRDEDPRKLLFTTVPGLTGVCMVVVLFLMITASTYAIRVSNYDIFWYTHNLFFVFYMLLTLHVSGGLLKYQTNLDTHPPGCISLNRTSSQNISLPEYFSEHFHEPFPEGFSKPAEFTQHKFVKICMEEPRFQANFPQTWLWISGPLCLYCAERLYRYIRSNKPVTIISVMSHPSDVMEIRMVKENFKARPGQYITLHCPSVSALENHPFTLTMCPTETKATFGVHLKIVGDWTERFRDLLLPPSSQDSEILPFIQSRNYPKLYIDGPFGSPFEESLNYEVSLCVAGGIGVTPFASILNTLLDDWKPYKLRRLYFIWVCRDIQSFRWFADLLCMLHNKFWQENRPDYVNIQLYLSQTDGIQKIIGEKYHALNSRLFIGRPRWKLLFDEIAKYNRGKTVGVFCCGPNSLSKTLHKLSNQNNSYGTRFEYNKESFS
Torsin-1A (Homo sapiens), sequence (O14656 whole entry, looked up): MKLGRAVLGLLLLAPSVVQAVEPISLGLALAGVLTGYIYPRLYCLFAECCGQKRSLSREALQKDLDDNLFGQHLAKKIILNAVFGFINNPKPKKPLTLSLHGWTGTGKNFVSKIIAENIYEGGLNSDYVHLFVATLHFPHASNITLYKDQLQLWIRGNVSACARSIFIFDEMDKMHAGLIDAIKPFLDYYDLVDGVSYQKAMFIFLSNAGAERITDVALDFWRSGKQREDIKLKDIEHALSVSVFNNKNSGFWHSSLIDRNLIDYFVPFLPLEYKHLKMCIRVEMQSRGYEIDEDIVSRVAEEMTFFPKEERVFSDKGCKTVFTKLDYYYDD
NADPH oxidase 2 (Homo sapiens), sequence (P04839 whole entry, looked up): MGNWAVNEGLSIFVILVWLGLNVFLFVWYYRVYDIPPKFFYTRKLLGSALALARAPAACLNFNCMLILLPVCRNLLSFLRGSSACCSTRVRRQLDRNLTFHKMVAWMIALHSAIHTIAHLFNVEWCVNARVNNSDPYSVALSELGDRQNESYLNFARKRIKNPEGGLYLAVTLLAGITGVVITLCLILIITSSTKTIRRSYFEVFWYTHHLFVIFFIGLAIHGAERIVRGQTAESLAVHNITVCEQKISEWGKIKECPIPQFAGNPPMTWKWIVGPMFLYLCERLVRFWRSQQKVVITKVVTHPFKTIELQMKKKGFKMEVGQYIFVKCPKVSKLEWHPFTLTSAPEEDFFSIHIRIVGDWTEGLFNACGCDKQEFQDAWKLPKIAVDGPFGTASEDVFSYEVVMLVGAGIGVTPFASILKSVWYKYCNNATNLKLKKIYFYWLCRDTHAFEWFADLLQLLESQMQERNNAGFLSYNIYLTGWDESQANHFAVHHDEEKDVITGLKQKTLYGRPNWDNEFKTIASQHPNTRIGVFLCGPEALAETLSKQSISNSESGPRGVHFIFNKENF

On to `CCOC(=O)C1=C[C@@H](c2ccccc2)N(S(=O)(=O)c2ccc(C)cc2)[C@H]1c1ccccc1`, for which the composite z-score in experiment [1] was 0.202; in experiment [6], 1.1; in experiment [7], 0.0925; in [8], 0.0157; in experiment [9] it was 0.176; in experiment [10], 0.212. The same molecule yielded a composite z-score in [12] of 0.119. The z-score was -1.91 (inactive) in [2]; -0.42 (inactive) in [3]; -0.275 (inactive) in experiment [4]; 0.294 (inactive) in experiment [5]; -0.388 (inactive) in experiment [11]; 13.8 (active) in [13]. The z-score in experiment [14] is 2.21 (inactive); in experiment [15], -0.657 (inactive); in [16] it was 0.708 (inactive); in [17], -0.8; in [18], -0.395 (inactive); in [19], -0.395 (inactive). The same molecule returned a z-score in experiment [20] of 0.565.
Take `COc1ccc(C#Cc2ccc3c(c2)[C@]2(C(=O)N3)[C@H](c3ccc(OCCO)cc3)N3[C@H](c4ccccc4)[C@H](c4ccccc4)OC(=O)[C@H]3[C@@H]2C(=O)N2CCc3cc(OC)c(OC)cc3C2)cc1`: the composite z-score in [1] is 1.04; in experiment [6], 1.83; in experiment [7] it was -0.308; in experiment [8], 0.394; in experiment [9], 0.722; in experiment [10] it was 2.15. The same molecule yielded a composite z-score in experiment [12] of -0.261. Also, the z-score was -0.632 (inactive) in experiment [2]; -0.221 (inactive) in experiment [3]; 0.478 (inactive) in experiment [4]; 0.198 (inactive) in [5]; -0.433 (inactive) in [11]; 3.24 (inactive) in [13]. In addition, the z-score in experiment [14] is 2.77 (inactive); in experiment [15], 1.15 (inactive); in [16], 1.1 (inactive); in experiment [17], -0.298; in experiment [18] it was 0.661 (inactive); in experiment [19], 0.621 (inactive). The molecule also gave a z-score in [20] of 0.27.
With `COc1cc(CO)cc(I)c1O[C@H]1C=C(C(=O)NCCO)C[C@@H](NCC2CCCCC2)[C@@H]1O`, the composite z-score was -0.042 in experiment [1]; 0.0581 in experiment [6]; 0.0422 in experiment [7]; -0.549 in experiment [8]; -0.262 in experiment [9]; -0.397 in experiment [10]. The molecule also registered a composite z-score in experiment [12] of -0.313. Also, the z-score was -0.731 (inactive) in experiment [2]; -0.893 (inactive) in [3]; -0.0534 (inactive) in experiment [4]; -0.269 (inactive) in experiment [5]; 2.19 (inactive) in experiment [11]; 1.35 (inactive) in experiment [13]. The z-score in experiment [14] was 0.94 (inactive); in experiment [15], 0.996 (inactive); in [16] it was 0.183 (inactive); in experiment [17] it was 1.06; in [18], 0.132 (inactive); in [19], 0.97 (inactive). Moreover, the z-score in experiment [20] came out at 1.04.
Consider `COc1cc(NN2C(C(O)c3cc(OC)c(OC)c(OC)c3)C=CC3C(=O)N(c4ccccc4)C(=O)C32)cc(OC)c1OC` (stereo not given), for which the composite z-score is 0.582 in experiment [1]; 1.8 in experiment [6]; 0.867 in experiment [7]; -0.152 in [8]; 0.816 in [9]; -0.317 in [10]. The molecule further gave a composite z-score in [12] of 1.02. The z-score in [2] was -2.99 (inactive); in experiment [3], -0.24 (inactive); in experiment [4], 0.243 (inactive); in [5], -0.0967 (inactive); in [11], -1.78 (inactive); in experiment [13], 2.73 (inactive). Besides, the z-score in experiment [14] was -0.577 (inactive); in experiment [15] it was 1.27 (inactive); in experiment [16], -1.19 (inactive); in experiment [17], 1.07; in experiment [18], -3.35 (inactive); in experiment [19], -4.26 (inactive). The z-score in experiment [20] was -6.87.
As for `NCCCCCNC(=O)[C@@H]1C[C@@H]2C(=O)N3CCC[C@H]3C(=O)N2[C@@H]1c1ccc(O)cc1`, the composite z-score amounted to 0.446 in experiment [1]; 1.11 in [6]; 0.0706 in experiment [7]; 0.778 in experiment [8]; 1.1 in experiment [9]; 0.468 in experiment [10]. Moreover, in experiment [12], the composite z-score was found to be 1.08. Besides, the z-score in [2] is -0.406 (inactive); in [3] it was -0.113 (inactive); in experiment [4], 0.143 (inactive); in [5], -0.707 (inactive); in experiment [11], 0.524 (inactive); in [13], 1.9 (inactive). Besides, the z-score in experiment [14] is 0.106 (inactive); in experiment [15], -0.696 (inactive); in [16], 0.277 (inactive); in experiment [17], -0.596; in experiment [18], 0.105 (inactive); in experiment [19], -1.53 (inactive). Also, in experiment [20], the z-score was determined as 0.0464.
